Data taken from PubChem BioAssay (NCI).
This is part of a sample that, as a whole, favours compounds with a hit. Of some 79,000 tested, about 15% had one in any assay. Active and inactive are the calls of the source. Rule as the data show it: active = growth inhibition above about 70%; inactive = the rest.

Columns and labels:
[1] = NCI Yeast Anticancer Drug Screen. Data for the rad52 strain (AID 147);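 also: 0% = growth of vehicle-treated control cultures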; details: S. cerevisiae rad52 mutant growth inhibition, active compounds read high
In short: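 Measured: yeast growth inhibition. System: strain with a defined DNA damage repair alteration. Reference: vehicle-treated control cultures.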

[2] = NCI Yeast Anticancer Drug Screen. Data for the wt1 strain (AID 149);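 also: 0% = growth of vehicle-treated wt1 cultures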; details: S. cerevisiae wt1 strain (SPY 50644) growth inhibition, active compounds read high
In short: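 wt1 yeast, compound-treated; % growth inhibition vs vehicle control.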

[3] = NCI Yeast Anticancer Drug Screen. Data for the rad50EPP+ strain (AID 151);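 also: 0% = growth of vehicle-treated control cultures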; details: S. cerevisiae rad50 mutant strain, active compounds read high
In short: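 One strain with a rad50 alteration (rad50EPP+) was compound-treated, its growth then compared to that of vehicle controls.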

[4] = NCI Yeast Anticancer Drug Screen. Data for the rad50 strain (AID 155);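 also: 0% = growth of vehicle-only cultures of the same strain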; details: S. cerevisiae rad50 strain growth inhibition, active compounds read high
In short: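 Genetically altered yeast (DNA repair pathway); compound treatment; growth inhibition vs vehicle ctrl.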

[5] = NCI Yeast Anticancer Drug Screen. Data for the mec2-1 strain (AID 157); details: S. cerevisiae mec2-1 strain, active compounds read high
In short: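 Test agents were screened against the mec2-1 yeast strain, with defined DNA repair or cell cycle alteration. Growth was scored as inhibition against vehicle-only controls.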

[6] = NCI Yeast Anticancer Drug Screen. Data for the rad14 strain (AID 159);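 also: 0% = growth of vehicle-treated control cultures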; details: S. cerevisiae rad14 strain growth inhibition, active compounds read high
In short: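 Test compounds were applied to a repair-deficient yeast strain. Its growth was then compared with that of cultures given vehicle alone, and inhibition was expressed relative to those controls.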

[7] = NCI Yeast Anticancer Drug Screen. Data for the sgs1 mgt1 strain (AID 161);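 also: 0% = growth of cultures given vehicle only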; details: S. cerevisiae sgs1 mgt1 strain, active compounds read high
In short: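 Inhibition of yeast growth, normalised to vehicle-treated controls, is reported for a strain bearing genetic alterations in DNA damage repair.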

[8] = NCI Yeast Anticancer Drug Screen. Data for the CLN2oe strain (AID 163);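 also: 0% = growth of vehicle-only control cultures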; details: S. cerevisiae CLN2oe strain, active compounds read high
In short: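 Here, growth inhibition in a cell-cycle-altered yeast strain after compound exposure was quantified against vehicle control growth.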

[9] = NCI Yeast Anticancer Drug Screen. Data for the cln2 rad14 strain (AID 165);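 also: 0% = growth equal to vehicle treated cultures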; details: S. cerevisiae cln2 rad14 strain, active compounds read high
In short: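 Growth of compound-exposed yeast (cln2 rad14 genotype) measured and expressed as inhibition relative to vehicle.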

[10] = NCI Yeast Anticancer Drug Screen. Data for the bub3 strain (AID 167); details: S. cerevisiae bub3 mutant strain, active compounds read high
In short: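 Yeast carrying a defined mutation is treated with each compound, and growth is compared with that of vehicle-exposed cells to give inhibition.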

[11] = NCI Yeast Anticancer Drug Screen. Data for the wt2 strain (AID 169);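 also: 0% = growth of vehicle-treated yeast cultures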; details: S. cerevisiae wt2 strain growth inhibition, active compounds read high
In short: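 Genetically defined yeast strains from a DNA-repair/cell-cycle panel were used. Compound-exposed yeast growth was measured, and the inhibition was calculated relative to vehicle treatment.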

[12] = NCI Yeast Anticancer Drug Screen. Data for the sgs1 strain (AID 173);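 also: 0% = growth of vehicle-only control cultures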; details: S. cerevisiae sgs1 mutant, active compounds read high
In short: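 Relative growth inhibition, referenced to vehicle, was determined in a yeast strain with a defined alteration affecting DNA damage repair or cell cycle control after compound exposure.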

[13] = NCI Yeast Anticancer Drug Screen. Data for the mlh1 rad18 strain (AID 175); details: S. cerevisiae mlh1 rad18 strain growth inhibition, active compounds read high
In short: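 In this whole-cell yeast screen, a strain with altered DNA damage repair is challenged with compound, and its growth is measured against matched vehicle-treated controls.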

[14] = NCI Yeast Anticancer Drug Screen. Data for the rad18 strain (AID 177); details: S. cerevisiae rad18 mutant growth inhibition, active compounds read high
In short: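 Screen uses a yeast strain with a defined lesion in DNA damage repair; compound effect is read as loss of growth compared to untreated vehicle cultures.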

[15] = NCI Yeast Anticancer Drug Screen. Data for the mlh1 strain (AID 171);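 also: 0% = growth of vehicle-treated control cultures of the same strain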; details: S. cerevisiae mlh1 strain growth inhibition, active compounds read high
In short: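 Here the genetically defined yeast mutant is grown with each compound, and the extent to which its growth falls below that of vehicle-exposed cells is reported.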

[16] = at 5.0 µM (retest, dose inferred, filed as 0.5)
[17] = at 50.0 µM (retest, dose inferred, filed as 5.0)

Measured: growth inhibition

CN(NC(=O)/C(=C/c1ccc(O)cc1)NC(=O)c1ccccc1)c1ccnc2cc(Cl)ccc12
active: [1]; at 100.0 µM 79% | [4]; at 50.0 µM 80.1% | [4]; at 100.0 µM 81% | [5]; at 100.0 µM 72% | [11]; at 100.0 µM 70% | [12]; at 100.0 µM 83% | [13]; at 50.0 µM 80.3% | [14]; at 33.0 µM 78% | [14]; at 100.0 µM 87%
inactive: [1]; at 1.2 µM 2% | [1]; at 3.7 µM 9% | [1]; at 11.0 µM 35% | [1]; at 33.0 µM 60% | [2]; at 1.2 µM 3% | [2]; at 3.7 µM 4% | [2]; at 11.0 µM 11% | [2]; at 33.0 µM 40% | [2]; at 100.0 µM 69% | [3]; at 1.2 µM -2% | [3]; at 3.7 µM 3% | [3]; at 11.0 µM 14% | [3]; at 33.0 µM 34% | [3]; at 100.0 µM 42% | [4]; at 1.2 µM -2% | [4]; at 3.7 µM -4% | [4]; [16] 6% | [4]; at 11.0 µM 15% | [4]; at 33.0 µM 68% | [4]; [17] 20% | [5]; at 1.2 µM 1% | [5]; at 3.7 µM 4% | [5]; [16] 15% | [5]; at 11.0 µM 12% | [5]; at 33.0 µM 44% | [5]; [17] 2% | [5]; at 50.0 µM 46.9% | [6]; at 1.2 µM 0% | [6]; at 3.7 µM 2% | [6]; at 11.0 µM 13% | [6]; at 33.0 µM 38% | [6]; at 100.0 µM 60% | [7]; [16] 9% | [7]; [17] 9% | [7]; at 50.0 µM 51.1% | [8]; at 1.2 µM 6% | [8]; at 3.7 µM 3% | [8]; at 11.0 µM 13% | [8]; at 33.0 µM 39% | [8]; at 100.0 µM 65% | [9]; [16] -3% | [9]; [17] 2% | [9]; at 50.0 µM -2.45% | [10]; at 1.2 µM -1% | [10]; at 3.7 µM 4% | [10]; [16] 21% | [10]; at 11.0 µM 16% | [10]; at 33.0 µM 43% | [10]; [17] 65% | [10]; at 50.0 µM 55.1% | [10]; at 100.0 µM 68% | [11]; at 1.2 µM -3% | [11]; at 3.7 µM -1% | [11]; at 11.0 µM 11% | [11]; at 33.0 µM 47% | [12]; at 1.2 µM 2% | [12]; at 3.7 µM 4% | [12]; at 11.0 µM 14% | [12]; at 33.0 µM 67% | [13]; [16] 1% | [13]; [17] 2% | [14]; at 1.2 µM 1% | [14]; at 3.7 µM 7% | [14]; at 11.0 µM 45%

CC(=O)Oc1ccc(C(=O)c2ccccc2)c(O)c1
inactive: [1]; at 1.2 µM -7% | [1]; at 3.7 µM -10% | [1]; at 11.0 µM 2% | [1]; at 33.0 µM 28% | [2]; at 1.2 µM -2% | [2]; at 3.7 µM -1% | [2]; at 11.0 µM -4% | [2]; at 33.0 µM 10% | [3]; at 1.2 µM 14% | [3]; at 3.7 µM 20% | [3]; at 11.0 µM 19% | [3]; at 33.0 µM 47% | [4]; at 1.2 µM -4% | [4]; at 3.7 µM 1% | [4]; [16] 60% | [4]; at 11.0 µM -2% | [4]; at 33.0 µM 32% | [5]; at 1.2 µM -31% | [5]; at 3.7 µM -5% | [5]; [16] 64% | [5]; at 11.0 µM 2% | [5]; at 33.0 µM 26% | [5]; at 50.0 µM 50% | [6]; at 1.2 µM -24% | [6]; at 3.7 µM -20% | [6]; at 11.0 µM -19% | [6]; at 33.0 µM 21% | [7]; [16] -18% | [8]; at 1.2 µM -7% | [8]; at 3.7 µM -9% | [8]; at 11.0 µM -10% | [8]; at 33.0 µM 12% | [9]; [16] 27% | [9]; at 50.0 µM 58.9% | [10]; at 1.2 µM -36% | [10]; at 3.7 µM -38% | [10]; [16] 5% | [10]; at 11.0 µM -58% | [10]; at 33.0 µM -25% | [11]; at 1.2 µM -3% | [11]; at 3.7 µM 7% | [11]; at 11.0 µM 7% | [11]; at 33.0 µM 21% | [15]; at 1.2 µM -2% | [15]; at 3.7 µM -1% | [15]; at 11.0 µM 0% | [15]; at 33.0 µM 36% | [12]; at 1.2 µM 6% | [12]; at 3.7 µM 10% | [12]; at 11.0 µM 13% | [12]; at 33.0 µM 46% | [13]; [16] 50% | [13]; at 50.0 µM 61.8% | [14]; at 1.2 µM 0% | [14]; at 3.7 µM 13% | [14]; at 11.0 µM 17% | [14]; at 33.0 µM 39%
active: [1]; at 100.0 µM 96% | [2]; at 100.0 µM 96% | [3]; at 100.0 µM 85% | [4]; [17] 95% | [4]; at 50.0 µM 70.2% | [4]; at 100.0 µM 96% | [5]; [17] 99% | [5]; at 100.0 µM 96% | [6]; at 100.0 µM 92% | [7]; [17] 88% | [7]; at 50.0 µM 74.5% | [8]; at 100.0 µM 96% | [9]; [17] 82% | [10]; [17] 88% | [10]; at 50.0 µM 74% | [10]; at 100.0 µM 95% | [11]; at 100.0 µM 94% | [15]; at 100.0 µM 96% | [12]; at 100.0 µM 96% | [13]; [17] 98% | [14]; at 100.0 µM 97%
